Key:
Assay in all cases: SPOT peptide array binding signal intensity (averaged, normalized) (arbitrary units (background-subtracted, floor 0; scale differs between SH3 domains)); higher = stronger binding of the SH3 domain to the peptide
[1] = target: AgAbp1
Procedure, shortened: (§1)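 Four yeast species supplied the SH3 domains, which were expressed as GST fusions in E. coli BL21(DE3) and purified on glutathione Sepharose. Incubation with cellulose membranes carrying synthetic 15-mer peptides, cysteines exchanged for serines, ran overnight at 4°C at 10 μg/ml in TBS-based blocking buffer. Binding signal is reported as normalized, background-subtracted spot intensity averaged over replicates, in arbitrary units not shared between domains.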

[2] = target: AgBbc1
Procedure, shortened: as §1

[3] = target: AgBem1-D1
Procedure, shortened: as §1

[4] = target: AgBzz1-D1
Procedure, shortened: as §1

[5] = target: AgBzz1-D2
Procedure, shortened: as §1

[6] = target: AgCyk3
Procedure, shortened: as §1

[7] = target: AgFus1
Procedure, shortened: as §1

[8] = target: AgHof1
Procedure, shortened: as §1

[9] = target: AgHse1
Procedure, shortened: as §1

[10] = target: AgLsb1
Procedure, shortened: as §1

[11] = target: AgLsb4
Procedure, shortened: as §1

[12] = target: AgMyo5
Procedure, shortened: as §1

[13] = target: AgNbp2
Procedure, shortened: as §1

[14] = target: AgRvs167
Procedure, shortened: as §1

[15] = target: AgSho1
Procedure, shortened: as §1

[16] = target: AgSla1-D1-D2
Procedure, shortened: as §1

[17] = target: AgSla1-D3
Procedure, shortened: as §1

[18] = target: CaAbp1-D1
Procedure, shortened: as §1

[19] = target: CaAbp1-D2
Procedure, shortened: as §1

[20] = target: CaBbc1
Procedure, shortened: as §1

[21] = target: CaBem1-D1
Procedure, shortened: as §1

[22] = target: CaBzz1-D1
Procedure, shortened: as §1

[23] = target: CaBzz1-D2
Procedure, shortened: as §1

[24] = target: CaCyk3
Procedure, shortened: as §1

[25] = target: CaFus1
Procedure, shortened: as §1

[26] = target: CaHof1
Procedure, shortened: as §1

[27] = target: CaHse1
Procedure, shortened: as §1

[28] = target: CaLsb1
Procedure, shortened: as §1

[29] = target: CaLsb4
Procedure, shortened: as §1

[30] = target: CaMyo5
Procedure, shortened: as §1

[31] = target: CaNbp2
Procedure, shortened: as §1

[32] = target: CaRvs167
Procedure, shortened: as §1

[33] = target: CaRvs167-3
Procedure, shortened: as §1

[34] = target: CaSho1
Procedure, shortened: as §1

[35] = target: CaSla1-D1-D2
Procedure, shortened: as §1

[36] = target: CaSla1-D3
Procedure, shortened: as §1

[37] = target: ScAbp1
Procedure, shortened: as §1

[38] = target: ScBbc1
Procedure, shortened: as §1

[39] = target: ScBem1-D1
Procedure, shortened: as §1

[40] = target: ScBzz1-D1
Procedure, shortened: as §1

[41] = target: ScBzz1-D2
Procedure, shortened: as §1

[42] = target: ScCyk3
Procedure, shortened: as §1

[43] = target: ScFus1
Procedure, shortened: as §1

[44] = target: ScHof1
Procedure, shortened: as §1

[45] = target: ScHse1
Procedure, shortened: as §1

[46] = target: ScLsb1
Procedure, shortened: as §1

[47] = target: ScLsb2
Procedure, shortened: as §1

[48] = target: ScLsb3
Procedure, shortened: as §1

[49] = target: ScLsb4
Procedure, shortened: as §1

[50] = target: ScMyo3
Procedure, shortened: as §1

[51] = target: ScMyo5
Procedure, shortened: as §1

[52] = target: ScNbp2
Procedure, shortened: as §1

[53] = target: ScPex13
Procedure, shortened: as §1

[54] = target: ScRvs167
Procedure, shortened: as §1

[55] = target: ScSho1
Procedure, shortened: as §1

[56] = target: ScSla1-D1-D2
Procedure, shortened: as §1

[57] = target: ScSla1-D3
Procedure, shortened: as §1

[58] = target: SpAbp1-D1
Procedure, shortened: as §1

[59] = target: SpBbc1
Procedure, shortened: as §1

[60] = target: SpBzz1-D1
Procedure, shortened: as §1

[61] = target: SpBzz1-D2
Procedure, shortened: as §1

[62] = target: SpCyk3
Procedure, shortened: as §1

[63] = target: SpHof1
Procedure, shortened: as §1

[64] = target: SpHof1-2
Procedure, shortened: as §1

[65] = target: SpHof1-3
Procedure, shortened: as §1

[66] = target: SpHse1
Procedure, shortened: as §1

[67] = target: SpLsb1
Procedure, shortened: as §1

[68] = target: SpLsb4
Procedure, shortened: as §1

[69] = target: SpMyo1
Procedure, shortened: as §1

[70] = target: SpNbp2
Procedure, shortened: as §1

[71] = target: SpPex13
Procedure, shortened: as §1

[72] = target: SpRvs167
Procedure, shortened: as §1

[73] = target: SpSla1-D1-D2
Procedure, shortened: as §1

[74] = target: SpSla1-D3
Procedure, shortened: as §1

With DHPKGPPPPPPPDEK the “SPOT peptide array binding signal intensity” value [1] was 9, the “SPOT peptide array binding signal intensity” value [2] was 3.75 and the “SPOT peptide array binding signal intensity” value [3] was no more than 0. The “SPOT peptide array binding signal intensity” value [4] was 1100, the “SPOT peptide array binding signal intensity” value [5] was 111 and the “SPOT peptide array binding signal intensity” value [6] was no more than 0. For the same binder, the “SPOT peptide array binding signal intensity” value [7] was 6.5, the “SPOT peptide array binding signal intensity” value [8] was no more than 0 and the “SPOT peptide array binding signal intensity” value [9] was 33. The “SPOT peptide array binding signal intensity” value [10] was 1.5, the “SPOT peptide array binding signal intensity” value [11] was no more than 0 and the “SPOT peptide array binding signal intensity” value [12] was 1710. The “SPOT peptide array binding signal intensity” value [13] was 7, the “SPOT peptide array binding signal intensity” value [14] was 1.17 and the “SPOT peptide array binding signal intensity” value [15] was no more than 0. The “SPOT peptide array binding signal intensity” value [16] was 14, the “SPOT peptide array binding signal intensity” value [17] was 297 and the “SPOT peptide array binding signal intensity” value [18] was 1.5. For the same binder, the “SPOT peptide array binding signal intensity” value [19] was 1, the “SPOT peptide array binding signal intensity” value [20] was no more than 0 and the “SPOT peptide array binding signal intensity” value [21] was no more than 0. For the same binder, the “SPOT peptide array binding signal intensity” value [22] was 2890, the “SPOT peptide array binding signal intensity” value [23] was 2700 and the “SPOT peptide array binding signal intensity” value [24] was no more than 0. The “SPOT peptide array binding signal intensity” value [25] was no more than 0, the “SPOT peptide array binding signal intensity” value [26] was 2.5 and the “SPOT peptide array binding signal intensity” value [27] was 6. For the same binder, the “SPOT peptide array binding signal intensity” value [28] was no more than 0, the “SPOT peptide array binding signal intensity” value [29] was 20.5 and the “SPOT peptide array binding signal intensity” value [30] was 38.8. The “SPOT peptide array binding signal intensity” value [31] was no more than 0, the “SPOT peptide array binding signal intensity” value [32] was 0.667 and the “SPOT peptide array binding signal intensity” value [33] was no more than 0. For the same binder, the “SPOT peptide array binding signal intensity” value [34] was 7.5, the “SPOT peptide array binding signal intensity” value [35] was 12 and the “SPOT peptide array binding signal intensity” value [36] was 2.75. The “SPOT peptide array binding signal intensity” value [37] was 4, the “SPOT peptide array binding signal intensity” value [38] was 3.5 and the “SPOT peptide array binding signal intensity” value [39] was 4. For the same binder, the “SPOT peptide array binding signal intensity” value [40] was 3400, the “SPOT peptide array binding signal intensity” value [41] was 45 and the “SPOT peptide array binding signal intensity” value [42] was 1. The “SPOT peptide array binding signal intensity” value [43] was 8.5, the “SPOT peptide array binding signal intensity” value [44] was 1 and the “SPOT peptide array binding signal intensity” value [45] was 2. The “SPOT peptide array binding signal intensity” value [46] was 1, the “SPOT peptide array binding signal intensity” value [47] was no more than 0 and the “SPOT peptide array binding signal intensity” value [48] was no more than 0. The “SPOT peptide array binding signal intensity” value [49] was 0.5, the “SPOT peptide array binding signal intensity” value [50] was 1750 and the “SPOT peptide array binding signal intensity” value [51] was 1380. The “SPOT peptide array binding signal intensity” value [52] was 18.5, the “SPOT peptide array binding signal intensity” value [53] was no more than 0 and the “SPOT peptide array binding signal intensity” value [54] was 0.5. For the same binder, the “SPOT peptide array binding signal intensity” value [55] was no more than 0, the “SPOT peptide array binding signal intensity” value [56] was no more than 0 and the “SPOT peptide array binding signal intensity” value [57] was 2.5. The “SPOT peptide array binding signal intensity” value [58] was 8, the “SPOT peptide array binding signal intensity” value [59] was no more than 0 and the “SPOT peptide array binding signal intensity” value [60] was 155. The “SPOT peptide array binding signal intensity” value [61] was 1.75, the “SPOT peptide array binding signal intensity” value [62] was no more than 0 and the “SPOT peptide array binding signal intensity” value [63] was 1. For the same binder, the “SPOT peptide array binding signal intensity” value [64] was 6.5, the “SPOT peptide array binding signal intensity” value [65] was 4 and the “SPOT peptide array binding signal intensity” value [66] was 87.2. The “SPOT peptide array binding signal intensity” value [67] was no more than 0, the “SPOT peptide array binding signal intensity” value [68] was no more than 0 and the “SPOT peptide array binding signal intensity” value [69] was 1880. The “SPOT peptide array binding signal intensity” value [70] was 18.5, the “SPOT peptide array binding signal intensity” value [71] was 10 and the “SPOT peptide array binding signal intensity” value [72] was no more than 0. The “SPOT peptide array binding signal intensity” value [73] was 10 and the “SPOT peptide array binding signal intensity” value [74] was 13.

For TSIEIPKRSPLRFTS, the “SPOT peptide array binding signal intensity” value [1] was 9, the “SPOT peptide array binding signal intensity” value [2] was 41.5 and the “SPOT peptide array binding signal intensity” value [3] was 9. The “SPOT peptide array binding signal intensity” value [4] was 27, the “SPOT peptide array binding signal intensity” value [5] was 16 and the “SPOT peptide array binding signal intensity” value [6] was 1.5. For the same binder, the “SPOT peptide array binding signal intensity” value [7] was no more than 0, the “SPOT peptide array binding signal intensity” value [8] was 6.5 and the “SPOT peptide array binding signal intensity” value [9] was no more than 0. For the same binder, the “SPOT peptide array binding signal intensity” value [10] was no more than 0, the “SPOT peptide array binding signal intensity” value [11] was 16.5 and the “SPOT peptide array binding signal intensity” value [12] was 2. The “SPOT peptide array binding signal intensity” value [13] was 10.5, the “SPOT peptide array binding signal intensity” value [14] was 2.33 and the “SPOT peptide array binding signal intensity” value [15] was no more than 0. The “SPOT peptide array binding signal intensity” value [16] was no more than 0, the “SPOT peptide array binding signal intensity” value [17] was no more than 0 and the “SPOT peptide array binding signal intensity” value [18] was 272. The “SPOT peptide array binding signal intensity” value [19] was 81, the “SPOT peptide array binding signal intensity” value [20] was 484 and the “SPOT peptide array binding signal intensity” value [21] was 12. For the same binder, the “SPOT peptide array binding signal intensity” value [22] was 41, the “SPOT peptide array binding signal intensity” value [23] was 20 and the “SPOT peptide array binding signal intensity” value [24] was 58.5. The “SPOT peptide array binding signal intensity” value [25] was 42, the “SPOT peptide array binding signal intensity” value [26] was no more than 0 and the “SPOT peptide array binding signal intensity” value [27] was no more than 0. For the same binder, the “SPOT peptide array binding signal intensity” value [28] was no more than 0, the “SPOT peptide array binding signal intensity” value [29] was 27 and the “SPOT peptide array binding signal intensity” value [30] was 3. The “SPOT peptide array binding signal intensity” value [31] was 61, the “SPOT peptide array binding signal intensity” value [32] was 2 and the “SPOT peptide array binding signal intensity” value [33] was no more than 0. For the same binder, the “SPOT peptide array binding signal intensity” value [34] was 6, the “SPOT peptide array binding signal intensity” value [35] was 83 and the “SPOT peptide array binding signal intensity” value [36] was no more than 0. For the same binder, the “SPOT peptide array binding signal intensity” value [37] was 21, the “SPOT peptide array binding signal intensity” value [38] was 5 and the “SPOT peptide array binding signal intensity” value [39] was no more than 0. For the same binder, the “SPOT peptide array binding signal intensity” value [40] was 4.5, the “SPOT peptide array binding signal intensity” value [41] was 1 and the “SPOT peptide array binding signal intensity” value [42] was 3. For the same binder, the “SPOT peptide array binding signal intensity” value [43] was no more than 0, the “SPOT peptide array binding signal intensity” value [44] was 0.5 and the “SPOT peptide array binding signal intensity” value [45] was 20.5. For the same binder, the “SPOT peptide array binding signal intensity” value [46] was no more than 0, the “SPOT peptide array binding signal intensity” value [47] was no more than 0 and the “SPOT peptide array binding signal intensity” value [48] was 252. For the same binder, the “SPOT peptide array binding signal intensity” value [49] was no more than 0, the “SPOT peptide array binding signal intensity” value [50] was 11.5 and the “SPOT peptide array binding signal intensity” value [51] was 2. The “SPOT peptide array binding signal intensity” value [52] was 2, the “SPOT peptide array binding signal intensity” value [53] was 2 and the “SPOT peptide array binding signal intensity” value [54] was 101. For the same binder, the “SPOT peptide array binding signal intensity” value [55] was 0.5, the “SPOT peptide array binding signal intensity” value [56] was no more than 0 and the “SPOT peptide array binding signal intensity” value [57] was 30.2. For the same binder, the “SPOT peptide array binding signal intensity” value [58] was 206, the “SPOT peptide array binding signal intensity” value [59] was no more than 0 and the “SPOT peptide array binding signal intensity” value [60] was 162.
